# Experimental data: PubChem BioAssay (Tox21)
# Where “and” joins values, the source holds several entries; their conditions need not be identical. Equal values may be shown once. Records with an inconclusive call do not appear. Where a call stands in place of a potency, no number is given. Some structures have more than one record in an assay (separate samples or runs), and their calls can disagree. Calls of active or inactive are those of the source. Unless noted, calls come from the whole dose curve.
# Assay: qHTS assay for small molecule disruptors of the mitochondrial membrane potential - cell viability (AID 720634); note: nearly all actives have a fitted effect of over 20% in size;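 for activity change, negative = cytotoxicity: human HepG2 liver cancer cells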
# Settings: HepG2 viability, ATP luminescence (CellTiter-Glo), 1 h; series mostly up to 83.2 µM; activity change, negative = cytotoxicity: at the top concentration
# Summary of the method: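 In this qHTS format, HepG2 cells plated overnight were pinned with compound, incubated 1 hr, and assayed for ATP luminescence with CellTiter-Glo after m-MPI dye addition.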
# Potency is the fitted concentration of half-maximal effect.
SMILES,Potency,"activity change, negative = cytotoxicity"
Oc1cccc2cccnc12,inactive,
O=C(O)CCl,inactive,
Cc1cc(Cl)ccc1N,inactive,
O=c1nc(O)n(Cl)c(=O)n1Cl,inactive,
Nc1ccc(Cl)cc1,inactive,
CCCCn1cc[n+](C)c1C,inactive,
CCC[N+]1(C)CCCC1,inactive,
CCCCCCCCCCn1cc[n+](C)c1,inactive,
CCCCCCCCCCCCn1cc[n+](C)c1,154 nM (active) and inactive,
CN(C)[C@@H]1C(=O)C(C(N)=O)=C(O)[C@@]2(O)C(=O)C3=C(O)c4c(O)cccc4[C@@](C)(O)[C@H]3[C@H](O)[C@@H]12,inactive,
O=c1[nH]c(=O)n(Cl)c(=O)n1Cl,inactive,
CC(Cl)(Cl)C(=O)O,inactive,
C[N+](C)(C)Cc1ccccc1,inactive,
COP(=O)(OC)OC=C(Cl)Cl,inactive,
CCCC[n+]1ccc(C)cc1,inactive and 48.3 µM (active),
CCCCCC[n+]1ccccc1,inactive,
CCn1cc[n+](C)c1C,inactive,
CCCCn1cc[n+](C)c1,inactive,
O=S(=O)(O)O,inactive,
CCCCCCCCn1cc[n+](C)c1,inactive,
CCCn1cc[n+](C)c1,inactive,
CC[N+](CC)(CC)CC,inactive,
CCCC[n+]1ccccc1,inactive,
CCC[N+]1(C)CCCCC1,inactive,
CCCCCCCCCCCC(=O)O,inactive,
C=CCOC(Cn1ccnc1)c1ccc(Cl)cc1Cl (centres undefined),,-5.7% (inactive)
CCCCCCCCCCCCOS(=O)(=O)O,inactive,
COc1ccccc1N,inactive,
CCCCCCCCCCCCCC[P+](CCCCCC)(CCCCCC)CCCCCC,30.8 µM (active) and 24.5 µM (active) and 1.72 µM (active),
CCCC[N+]1(C)CCCCC1,inactive,

# Assay: qHTS assay for small molecule disruptors of the mitochondrial membrane potential (AID 720635; active = well fitted inhibition curve with a large enough effect in the signal ratio in the repeat runs; the % refers to the signal ratio)
# Settings: HepG2 mitochondrial membrane potential, Mito-MPS dye ratio; series mostly up to 83.2 µM; ratio activity, negative = MMP loss: at the top concentration
# Summary of the method: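 HepG2 cells (2,000/well) attached overnight at 37C, then took compound for 1 hr at 37C, 5% CO2. Mito-MPS dye was added for 30 min; fluorescence was read at 490/535 nm (monomers) and 540/590 nm (aggregates).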
SMILES,Potency,"ratio activity, negative = MMP loss"
O=C(O)CCl,inactive,
Cc1cc(Cl)ccc1N,inactive,
O=c1nc(O)n(Cl)c(=O)n1Cl,inactive,
Nc1ccc(Cl)cc1,inactive,
CCCCn1cc[n+](C)c1C,inactive,
CCC[N+]1(C)CCCC1,inactive,
CN(C)[C@@H]1C(=O)C(C(N)=O)=C(O)[C@@]2(O)C(=O)C3=C(O)c4c(O)cccc4[C@@](C)(O)[C@H]3[C@H](O)[C@@H]12,inactive and 34.4 µM (active),
O=c1[nH]c(=O)n(Cl)c(=O)n1Cl,inactive,
CC(Cl)(Cl)C(=O)O,,2.71% (inactive)
C[N+](C)(C)Cc1ccccc1,inactive,
COP(=O)(OC)OC=C(Cl)Cl,inactive,
CCCCCC[n+]1ccccc1,61.7 µM (active) and inactive,
CCn1cc[n+](C)c1C,inactive,
CCCCn1cc[n+](C)c1,inactive,
O=S(=O)(O)O,inactive,
CCCn1cc[n+](C)c1,inactive,
CC[N+](CC)(CC)CC,,10.8% (inactive)
CCCC[n+]1ccccc1,inactive,
CCC[N+]1(C)CCCCC1,inactive,
CCCCCCCCCCCC(=O)O,inactive,
CCCCCCCCCCCCOS(=O)(=O)O,inactive,
COc1ccccc1N,inactive,
CCCCCCCCCCCCCC[P+](CCCCCC)(CCCCCC)CCCCCC,434 nM (active) and 616 nM (active) and 273 nM (active),
CCCC[N+]1(C)CCCCC1,inactive,
